Bioassay records from PubChem BioAssay.
PRC2 inh – blocks human EZH2/PRC2 H3K27 methylation | DELFIA TRF, 1 h | 57,000 compounds, 0.35% hits | inhibition, % at 12.5 µM;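 active means mean inhibition of replicates at least 50% and every single replicate also reaching 50%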;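 further: dimethyl H3K27 on biotinylated H3 21-44 peptide detected by antibody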
Target sequence (Q15910 whole entry, looked up): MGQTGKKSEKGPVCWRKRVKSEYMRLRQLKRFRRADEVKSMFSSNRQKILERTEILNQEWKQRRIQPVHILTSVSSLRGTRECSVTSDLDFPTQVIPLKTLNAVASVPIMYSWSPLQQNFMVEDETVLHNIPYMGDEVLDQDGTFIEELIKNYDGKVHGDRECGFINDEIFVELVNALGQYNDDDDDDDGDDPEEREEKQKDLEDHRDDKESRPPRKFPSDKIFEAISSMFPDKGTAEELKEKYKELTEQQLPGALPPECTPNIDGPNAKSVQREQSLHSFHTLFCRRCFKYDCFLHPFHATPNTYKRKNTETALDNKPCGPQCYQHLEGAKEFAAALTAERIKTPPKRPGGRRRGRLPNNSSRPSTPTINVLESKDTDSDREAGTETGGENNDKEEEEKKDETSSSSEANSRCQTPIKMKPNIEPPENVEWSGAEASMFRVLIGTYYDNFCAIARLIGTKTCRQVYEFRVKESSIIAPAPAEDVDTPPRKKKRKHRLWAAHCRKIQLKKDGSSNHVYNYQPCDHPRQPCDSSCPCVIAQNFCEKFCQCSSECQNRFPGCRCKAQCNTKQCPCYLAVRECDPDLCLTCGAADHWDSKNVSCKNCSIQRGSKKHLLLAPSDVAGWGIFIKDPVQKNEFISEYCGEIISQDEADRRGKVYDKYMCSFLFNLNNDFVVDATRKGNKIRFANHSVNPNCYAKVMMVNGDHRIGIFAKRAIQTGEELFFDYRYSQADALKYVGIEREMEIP
Large screens that a line does not name were inactive. This is one part of a sample in which hits are shown more often than they occur.

COc1ccc(-c2nc(SCC(=O)Nc3cccc(Br)c3)n[nH]2)cc1	none
COc1ccc(NC(=O)CSc2nnc(C)c(=O)[nH]2)cc1Cl	none
COc1cc(NC(=O)COc2ccc(I)cc2)c(C(=O)O)cc1OC	none
Cc1c(CCC(=O)O)c(=O)oc2cc(OCC(=O)O)ccc12	none
COc1ccc2cc(CCC(C)=O)ccc2c1	none
N#Cc1c(-c2ccccc2)nc(SCC(=O)N(c2ccccc2)c2ccccc2)[nH]c1=O	PRC2 inh 51.6
CCc1c(C)nc(SCC(=O)Nc2ccc(Cl)cc2)[nH]c1=O	none
CC1OC(OCC2OC(Oc3cc(O)c4c(=O)c(-c5ccc(O)cc5)coc4c3)C(O)C(O)C2O)C(O)C(O)C1OC1OC(CO)C(O)C(O)C1O (stereo not drawn)	PRC2 inh 64
CCC1(C)Cc2ccccc2-c2nc3[nH]nc(SCC(=O)Nc4ccc(OC)c(Cl)c4)n3c(=O)c21 (stereo not drawn)	PRC2 inh 60.1
O=C(NO)c1cccc(C(=O)N/N=C/c2cccc(O)c2O)c1	PRC2 inh 79
C[C@@H]1O[C@@H](O[C@H]2[C@H](Oc3cc(O)c4c(=O)cc(-c5ccc(O)cc5)oc4c3)O[C@H](CO)[C@@H](O)[C@@H]2O)[C@H](O)[C@H](O)[C@H]1O	none
O=C(NO)c1cccc(C(=O)N/N=C/c2ccc(O)cc2O)c1	none
CC(C(=O)Nc1ccccc1-c1ccccc1)N(c1ccccc1)S(C)(=O)=O (stereo not drawn)	none
CCCC#Cc1cnc2c(c1)C(=O)N([C@H](C)CO)C[C@H](C)[C@@H](CN(C)C(=O)CN1CCOCC1)O2	none
O=C(NO)c1cccc(C(=O)N/N=C/c2cc(Br)ccc2O)c1	none
COc1ccc(CCc2cc(OC)cc(=O)o2)cc1	PRC2 inh 52
Cc1ccc(NC(=O)CSc2nc(-c3ccccc3)cc(=O)[nH]2)cc1Cl	none
OCCN1CCN(CC(O)COc2ccc3c(c2)CCC3)CC1 (stereo not drawn)	none
COc1ccc(N(C(C)C(=O)Nc2ccc(Cl)cc2C)S(C)(=O)=O)cc1 (stereo not drawn)	none
CCOc1ccc2nc(NS(=O)(=O)c3ccc(C)c([N+](=O)[O-])c3)sc2c1	PRC2 inh 51.5
COc1ccc(NC(=O)CSc2n[nH]c(N)n2)cc1Cl	none
O=C(NO)c1cccc(C(=O)N/N=C/c2ccc(O)c(O)c2O)c1	PRC2 inh 95
Cc1cc(C)nc(SCC(=O)c2ccc(Oc3ccccc3)cc2)n1	PRC2 inh 56.5
CC(Sc1nc2ccccc2[nH]1)C(=O)Nc1cccc(Cl)c1 (stereo not drawn)	none
CC(=O)Nc1ccccc1C(=O)OCc1cccc(C(=O)c2ccccc2)c1	none
O=C(NO)c1cccc(C(=O)N/N=C/c2ccc(O)c3ccccc23)c1	none
O=C(CSc1n[nH]c(-c2ccc(Cl)cc2Cl)n1)Nc1cccc(Cl)c1Cl	none
CCOc1ccc(C(=O)c2oc3ccccc3c2NC(=O)c2cc(OC)c(OC)c(OC)c2)cc1	none
CCOC(=O)c1c(NC(=S)NCc2ccco2)sc2c1CCCCCC2	none
COc1ccc(-n2c(SCC(=O)Nc3cccc(C)c3C)nnc2-c2ccccc2)cc1	none
O=C(CCCCC(=O)N/N=C/c1ccc(O)c(O)c1O)NO	PRC2 inh 76
CCn1c(SCC(=O)Nc2cccc(C(F)(F)F)c2)nnc1-c1ccc(C)cc1	none
O=C(CSc1nc(-c2ccccc2)cc(=O)[nH]1)Nc1cccc(Cl)c1Cl	none
Cc1ccc(/C=N/NC(=O)CCCCCCC(=O)NO)o1	none
Cc1ccc(S(=O)(=O)N2CCN(c3ccc([N+](=O)[O-])c(NCc4ccco4)c3)CC2)cc1C	none
O=C(CC(Sc1ccc(Cl)cc1)c1ccc(Cl)cc1)C1CC1 (stereo not drawn)	PRC2 inh 53.4
COC(=O)CCCCCCC(=O)N/N=C/c1ccc(Oc2ccccc2)cc1	none
CN(C)/C=C/C=C1C(=O)CCCC1=O	PRC2 inh 53.6
COC(=O)CCCCCCC(=O)N/N=C/c1ccc(-c2ccccc2)c(F)c1	PRC2 inh 60.0
CC(C)=CCC[C@H](C)C/C=N/NC(=O)CCCCCCC(=O)NO	none
COc1cccc(C(=O)NC2(C(F)(F)F)C(=O)N(CC3CCCO3)C3=C2C(=O)CC(C)(C)C3)c1 (stereo not drawn)	none
Cc1ccc(NC(=O)CSc2nnc(C)n2-c2ccccc2)cc1C	none
Fc1ccccc1-c1nnc(SCc2nc3ccccc3[nH]2)n1-c1ccccc1	none
O=C(O)COc1ccc(Cl)cc1CO	none
CCOc1ccc(NC(=S)Nc2sc3c(c2C(=O)OC)CCC3)c([N+](=O)[O-])c1	none
O=C(O)Cn1cc(C(=O)C2CCCCC2)c2ccccc21	none
O=C(COc1ccc2ccccc2c1)Nc1cccc(NC(=O)c2ccc(Cl)cc2Cl)c1	none
O=C(CCCCC(=O)N/N=C/c1ccc(-c2ccccc2)c(F)c1)NO	none
O=C(NO)c1cccc(C(=O)N/N=C/c2cc(Br)cc([N+](=O)[O-])c2O)c1	none
O=c1[nH]c(=S)c2c(n1N1CCOCC1)CCC2	none
O=C(CSc1n[nH]c(-c2ccc(Cl)cc2)n1)Nc1ccc(Br)c(Cl)c1	none
